# Screens (PubChem BioAssay)
# A selection: hits, their analogues and other compounds. The true share with any hit is near 4%.
# NR3A LBD binder – NR3A (human) ligand-binding domain modulation; Tm shift relative to glycine control, % at 25 µM; NR3A LBD differential scanning fluorimetry, Tm shift; 0% = protein alone, 100% = glycine-bound protein; 340,000 tested, 2.5% active; AID 1259313;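 active = melting temperature shift of at least 10% of the positive control shift, at one fixed dose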
# FAS-TE inh – blocks the thioesterase domain of human fatty acid synthase; 360,000 tested, 0.67% active; inhibition, % at 15 µM; recombinant FAS-TE, OMFH fluorogenic substrate, fluorescence endpoint; AID 602261; P49327;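 active = compounds whose normalised, plate-corrected inhibition of enzyme fluorescence in the single-dose primary screen is 50% or more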;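 also: 0% = DMSO with enzyme and 100% = substrate without enzyme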
# ADAM17 inh – ADAM17 inhibition, QFRET primary screen. P78536. recombinant ADAM17, EDANS/DABCYL FRET peptide cleavage. inhibition, % at 6.95 µM. 370,000 tested, 0.83% active. AID 720648;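 active = inhibition above the mean of compounds lying between control limits plus 3 SD, set per campaign, cut at about 8.5% in these data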;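 also: 0% = DMSO-only wells as the low control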
# aDG glyco act – increases alpha dystroglycan glycosylation; Pro5-aDG cells, alpha-DG glycosylation AlphaScreen (IIH6); 0% Pro5, 100% B10-LARGE cell signal; activation, % at 10 µM; 360,000 tested, 0.22% active; AID 624168;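 active = activation of at least 8% versus controls, or a plate z-score of at least 8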;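 also: Pro5 are CHO cells carrying HIG-tagged alpha-DG that lacks glycosylation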
# ADAM10 inh – ADAM10 inhibition, QFRET primary screen. 370,000 tested, 0.62% active. recombinant ADAM10, EDANS/DABCYL FRET peptide cleavage, 3 h. inhibition, % at 7 µM. O14672. AID 720582;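 active = inhibition above a per-campaign cutoff equal to the mean of compounds falling between control-based bounds plus 3 SD, cut at about 20% in these data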;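 also: 0% = DMSO wells while the 100% control is not disclosed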
# Target sequence (O14672 214-748 limits assumed): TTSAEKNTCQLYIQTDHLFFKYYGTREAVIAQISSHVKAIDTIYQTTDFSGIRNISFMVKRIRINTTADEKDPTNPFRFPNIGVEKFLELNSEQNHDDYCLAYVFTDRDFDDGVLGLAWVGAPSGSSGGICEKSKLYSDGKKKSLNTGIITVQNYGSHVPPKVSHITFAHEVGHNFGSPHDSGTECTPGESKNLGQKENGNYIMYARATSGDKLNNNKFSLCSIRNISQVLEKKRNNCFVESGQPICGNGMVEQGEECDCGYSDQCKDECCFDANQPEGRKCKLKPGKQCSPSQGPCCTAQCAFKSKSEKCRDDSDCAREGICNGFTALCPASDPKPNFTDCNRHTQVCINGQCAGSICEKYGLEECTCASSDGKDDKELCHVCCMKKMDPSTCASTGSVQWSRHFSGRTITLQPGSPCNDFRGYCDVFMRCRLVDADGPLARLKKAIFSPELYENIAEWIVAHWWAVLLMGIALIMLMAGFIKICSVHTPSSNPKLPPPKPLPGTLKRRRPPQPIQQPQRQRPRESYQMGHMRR
# ADAM10 confirm – human ADAM10 inhibition, confirmation. shares compounds with ADAM10 inh. ADAM10 QFRET peptide cleavage, EDANS fluorescence. inhibition, % at 6.95 µM. 2,100 tested, 1% active;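 active = inhibition above about 20% chosen separately for each screening run, limit read from the data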;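 also: 0% = DMSO wells and 100% = marimastat wells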
# ADAM17 counter – ADAM17 inhibition, counter-screen for ADAM10 exosite hits. shares compounds with ADAM10 inh. ADAM17 QFRET peptide cleavage, EDANS fluorescence. inhibition, % at 6.95 µM. 2,100 tested, 0.5% active. AID 743214;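 active = mean triplicate inhibition above the solvent-only control wells' mean plus 3 SD, cut at about 12% in these data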;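 also: 0% = DMSO wells and 100% = marimastat wells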
# Starred values were filed as active, the others as inactive; . = not tested or not shown.
SMILES,NR3A LBD binder,FAS-TE inh,ADAM17 inh,aDG glyco act,ADAM10 inh,ADAM10 confirm,ADAM17 counter
COC(=O)c1sc2ccccc2c1-n1cccc1C(=O)C(=O)Nc1ccc(OC)cc1,1.4,30.1,8.3,-0.6,21.9*,4.6,2.5
CCCNc1c(NS(=O)(=O)c2ccc(C)c(C)c2)c(=O)oc2ccccc12,3.3,-0.4,-5.6,0.0,-0.6,.,.
Cc1ccc(S(=O)(=O)Nc2ccc(N(C)S(=O)(=O)c3ccc(C)cc3)cc2)cc1,-5.6,40.6,5.0,0.0,18.9,.,.
CC(=O)Nc1ccc(NC(=O)C(C)OC(=O)CNC(=O)c2cccs2)cc1 (stereo not given),5.4,-3.7,-4.3,0.3,1.6,.,.
COc1ccc(OCC(=O)NNC(=O)c2ccc3c(=O)n4c(nc3c2)CCC4)cc1,0.7,-3.5,-1.1,0.0,71.3*,1.6,0.4
COc1ccc(Cl)cc1N(CC(=O)N1CCC(C)CC1)S(C)(=O)=O,-2.6,-5.3,0.1,-0.4,4.0,.,.
Cc1ccnc(SCCn2c(N3CCN(c4ccccc4)CC3)nc3c2c(=O)[nH]c(=O)n3C)n1,0.1,-6.0,0.6,-0.4,3.2,.,.
COc1ccccc1-n1cc(-c2ccc([N+](=O)[O-])cc2)[nH]c1=S,2.9,7.1,7.7,0.2,27.0*,2.6,0.6
Cc1ccc(NC(=O)c2ccc3c(c2)OCCO3)cc1C,0.8,4.2,1.2,0.1,5.3,.,.
Cc1nn(-c2ccccc2)c(C)c1/C=N/NC(=O)c1cc(-c2cccc3ccccc23)n[nH]1,1.4,36.9,7.9,2.4,23.7*,5.8,2.1
Cc1[nH]c2ccccc2c1C(=O)c1cc(Cc2ccccc2)sc1N,.,.,4.7,-0.2,1.0,.,.
O=C(CC12CCC(CC1)C2)NCc1ccc2c(c1)OCO2,-1.0,3.5,-1.6,-0.1,-1.0,.,.
C/C(N)=C(/C#N)C(=O)CSc1nn(-c2ccc(Cl)cc2)c(=S)s1,13.4*,28.4,8.2,0.4,23.6*,4.2,1.1
O=C(OCc1cccc([N+](=O)[O-])c1)c1cccnc1,0.5,1.7,-0.2,0.1,1.5,.,.
CCc1cccc2cc3c(N)c(C(=O)Nc4ccc(S(=O)(=O)N5CCCC5)cc4)sc3nc12,0.9,-50.8,-6.7,2.4,-45.5,.,.
Clc1cccc(CN2CCN(c3ncc(Cc4ccccc4)cn3)CC2)c1Cl,.,.,-3.3,.,-9.2,.,.
Cc1cccc(-c2noc(Cc3ccc(Cl)cc3)n2)c1,-20.7,23.1,2.2,1.4,20.3*,3.9,0.7
CC(C)Sc1cc(N2CCOCC2)nc(-c2ccc(Cl)cc2)n1,0.1,23.5,5.6,0.0,-9.1,.,.
Cc1ccc(NC(=O)CSc2nc(NS(=O)(=O)c3ccc(C)cc3)cc(=O)[nH]2)cc1,1.6,39.1,7.0,-0.2,23.0*,7.5,1.3
O=C(NCc1ccc2c(c1)OCO2)c1ccccc1Cl,-1.0,-2.1,-2.6,0.0,1.7,.,.
COc1cc(C(=O)NCC(=O)NCCN2C(=O)S/C(=C\c3ccccc3Cl)C2=O)cc(OC)c1OC,-0.9,10.5,6.0,0.0,20.5*,-0.4,-0.3
CC(C)NC(=O)c1c(CSc2ccc(Cl)cc2)noc1C(=O)NCc1ccccc1,-8.3,15.9,5.4,0.2,21.6*,3.0,2.2
O=C(COc1ccc(Cl)cc1Cl)OCC(=O)N1CCCc2ccccc21,-11.5,37.1,7.6,0.0,20.6*,3.8,0.3
O=C1N[C@@H](Cc2c[nH]c3ccccc23)COC(=O)[C@H](Cc2ccc(F)cc2)C/C=C\C[C@H]1CC(=O)N(CCO)Cc1ccccc1,7.9,13.6,5.0,0.4,22.4*,6.0,2.5
COc1ccc(NC(=O)CSc2nnc(-c3ccccn3)n2Cc2ccco2)cc1OC,-0.9,-3.8,-5.2,0.1,-6.1,.,.
SMILES,NR3A LBD binder,FAS-TE inh,ADAM17 inh,aDG glyco act,ADAM10 inh,ADAM10 confirm,ADAM17 counter
COc1ccc(NC(=O)c2cc(-c3ccc(F)cc3C)n[nH]2)cc1OC,.,0.1,4.4,-0.2,-9.7,.,.
O=C(Nc1ccc(Cl)cc1)Nc1ccccc1NS(=O)(=O)c1cccs1,30.3*,13.4,8.1,-0.1,23.1*,3.8,0.7
CC(C)(C)c1ccc(Cn2nnc3c(=O)[nH]c(C4CCCN(C(=O)c5cccs5)C4)nc32)cc1 (stereo not given),-13.5,-23.9,7.8,-0.2,23.9*,0.9,0.3
COc1ccc(S(=O)(=O)Nc2cc(OC)c(NC(=O)c3ccco3)cc2OC)cc1,-5.7,25.4,8.0,-0.3,21.1*,1.1,0.4
COC(=O)[C@]12C[C@H](CC(=O)NCCc3ccccc3OC)C(=O)N(CCc3ccc(OC)c(OC)c3)C1=C[C@H](COCc1ccccc1)O[C@@H]2C,.,.,7.6,.,20.9*,2.2,1.1
COc1ccc2c(c1)C[C@]1(C)c3ccccc3C(=O)N(Cc3ccccc3)[C@H]21,0.1,28.7,5.0,-0.3,25.9*,3.1,1.1
CCCCC(=O)N1CCCC(c2nc3c(nnn3Cc3cc(C)ccc3C)c(=O)[nH]2)C1 (stereo not given),-2.0,4.1,-3.5,-0.2,88.1*,-0.4,0.1
O=S(=O)(Nc1ccccc1Cl)c1ccc(NS(=O)(=O)c2cccs2)cc1,-8.9,-3.6,-1.2,0.0,-1.9,.,.
COC(=O)c1cc2ccccc2c(-c2c(OC)c(C(=O)OC)cc3ccccc23)c1OC,-2.2,17.4,-24.6,1.2,-119.2,.,.
COc1ccc(-c2ccc(-c3noc(-c4cccc(OC)c4)n3)c(OC)n2)cc1,-28.4,32.0,-3.8,0.2,38.5*,72.6*,42.1*
COc1ccc(CCNC(=O)c2cccnc2)cc1OC,-0.1,-7.6,-4.7,-0.1,-2.6,.,.
CNC(=O)NC(=O)C(C)OC(=O)c1c(C)noc1C (stereo not given),1.3,-4.6,0.5,-0.1,2.5,.,.
O=C(COc1ccc(-c2nnco2)cc1)Nc1c(F)cccc1F,14.1*,-3.2,-0.1,0.0,84.3*,-1.2,-0.1
O=C(C1CC1)N1N=C(c2cccc(Br)c2)CC1(O)C(F)(F)F (stereo not given),-0.2,12.8,-3.6,-0.1,81.1*,-1.3,0.1
O=C(CCc1nnc(C2(c3ccc(Cl)cc3)CCC2)o1)N1CCCC(O)C1 (stereo not given),1.3,-6.1,5.1,0.0,-2.8,.,.
CC(C)C(=O)NCCc1c[nH]c2ccccc12,5.0,-10.0,-0.5,0.0,2.4,.,.
C=CC[C@H](CC(=O)N(CCO)Cc1ccccc1)C(=O)NC[C@H](OC(=O)[C@@H](CC=C)Cc1ccc(F)cc1)c1ccccc1,1.3,17.7,-2.8,-0.3,-0.5,.,.
